Assay [1] is described as follows: rapamycin-like changes in RPL19A-GFP expression – cell-based, S. cerevisiae, multiplex flow cytometry, primary screen (AID 1862; in the data active = percent of DMSO control GFP below about 86%;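 note: lower values mimic rapamycin by blocking the RPL19A rise seen in DMSO cells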). The note with it: S. cerevisiae RPL19A-GFP strain, flow cytometry fluorescence, 3 h; at 10 µM; stronger effect = lower value. On the technique in general: In flow cytometry, cells or beads pass a laser one at a time.
Assay [2] is described as follows: TOR pathway GLN3 branch reporter MEP2-GFP changes – S. cerevisiae, multiplex flow cytometry, primary screen (AID 1867).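 Note: median GFP channel fluorescence of barcode-gated MEP2-GFP cells measured by flow cytometry.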 To be noted: S. cerevisiae MEP2-GFP strain, 3 h, at 10 µM, stronger effect = higher value, 100% means same as DMSO wells.
The nature of assay [3]: TOR pathway RTG branch CIT2 reporter changes – S. cerevisiae, GFP fusion, multiplex flow cytometry, primary screen (AID 1870;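 active = percent response above a set limit, the screen-wide mean plus 3 SD, cut at about 130% in these data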;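 note: barcoded CIT2-GFP strain pooled with four other GFP strains with rapamycin as positive control; median GFP fluorescence per well over plate mean of DMSO wells so 100% = DMSO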). The note with it: S. cerevisiae CIT2-GFP expression, 3 h, at 10 µM, stronger effect = higher value.
Assay [4] is described as follows: TOR pathway LAP4-GFP level changes – S. cerevisiae, multiplex flow cytometry, primary screen (AID 1873;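 active = GFP signal, as percent of the solvent control, above the screen mean plus 3 SD, about 149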). The note with it: S. cerevisiae LAP4-GFP expression, 3 h, at 10 µM, stronger effect = higher value.
Assay [5] is described as follows: yeast AGP1-GFP level changes, GLN3 branch – cell-based, multiplex flow cytometry, S. cerevisiae, primary screen (AID 1887;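 active = GFP signal above the screen-wide mean plus 3 SD, that is over about 124.5% of the solvent control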;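 note: AGP1-GFP fusion strain of S. cerevisiae within a five-strain barcoded multiplex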). To be noted: 3 h, at 10 µM, stronger effect = higher value.
Assay [6] is described as follows: reduced mouse 2C T cell binding to pMHC/ICAM-1 vesicles – MLPCN validation set, flow cytometry, LFA-1/ICAM-1 modulator project, pilot screen (AID 2523;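 active = response below a set limit, under 55% cells CD8-positive and vesicle-bound, and CD8 cells' 90th-percentile brightness under 279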;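 for vesicle binding response: mean PE anti-B7-1 fluorescence of CD8+ cells relative to row control; 100% = QL9-loaded vesicles with DMSO vehicle in the same plate row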). To be noted: 2C mouse CD8+ T cells, at 7 µM, stronger effect = lower value; double positive events: measured here: CD8+/vesicle+ event percentage.
Assay [7] addresses Integrin beta-1 (Homo sapiens) + Integrin alpha-4 (Homo sapiens) (UniProt P13612+P05556). Nature of the assay: alpha4beta1 integrin LIBS antibody binding reduction – U937 cells, HUTS-21 mAb, flow cytometry, validation set, VLA-4 allosteric modulator project, pilot screen (AID 2674;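 active = inhibition above 50%, about 3 SD of the validation set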;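 note: antibody binding induced by the VLA-4 ligand LDV present at three times its Kd; 0% = LDV ligand with antibody and no compound and 100% = antibody without LDV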). To be noted: HUTS-21 LIBS mAb binding, at 6.7 µM, stronger effect = higher value, binding induced by LDV ligand.

Assay [8] in a line: calorie-restriction mimetic ROS inhibitors, yeast – validation compound set, pilot screen (AID 2706;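 active = superoxide response below 65% of plate, a cut near 3 SD across the whole screen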;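 note: yeast exposed to compound for one week at 30 degrees C before staining; 100% = mean of all compound wells on the same plate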). To be noted: S. cerevisiae aging, superoxide DHE fluorescence; at 10 µM; stronger effect = lower value.
For assay [9], the target named is Beta-adrenergic receptor kinase 1 (Homo sapiens) (UniProt P25098). Nature of the assay: GRK2 binders displacing RNA aptamer, biochemical, validation, human GRK2, bead flow cytometry (AID 488806;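 active = aptamer binding inhibition above 30%, about 3 SD of noise from non-fluorescent compounds; inactive = inhibition at or below 30%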). To be noted: bead-bound GRK2, FAM-aptamer displacement, at 10 µM, stronger effect = higher value.
The target of assay [10] is Beta-2 adrenergic receptor (Homo sapiens) (UniProt P07550). In words: agonist-induced loss of surface beta2AR – cell-based, FAP fluorogen, flow cytometry, validation set, pilot screen (AID 504459;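 active = percent response above 42, roughly 3 SD of non-fluorescent test compounds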;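 note: agonist-driven loss of surface beta2AR via internalization measured by FAP dye flow cytometry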). The note with it: Am2.2-beta2AR cells, at 10 µM, stronger effect = higher value.
The target in assay [11] is AP-2 complex subunit beta (Homo sapiens) (UniProt P63010). Nature of the assay: beta-arrestin/AP2 interaction blockers – biochemical, validation set, GST-AP2 beads, flow cytometry, pilot screen (AID 504541;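 active = inhibition above 54%, about 3 SD of non-fluorescent compounds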;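 note: AP2 carries R879A mutation and is captured from E. coli lysate; bead-bound FITC arrestin peptide fluorescence measuring arrestin peptide binding to AP2; 0% = DMSO wells and 100% = excess unlabeled arrestin peptide control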). To be noted: FITC arrestin peptide, at 10 µM, stronger effect = higher value, AP2 beta2 appendage fragment, R879A mutant.
The nature of assay [12]: cytosolic pH regulators acting via V-ATPase – S. cerevisiae, pHLuorin, HTS validation (AID 504600; in the data active = response above about 15%;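 note: plate controls were DMSO for no effect and reference compound for full effect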). To be noted: V-ATPase proton transport, at 10 µM, stronger effect = higher value.
For assay [13], the system named is anti-desmoglein-3 scFv antibody binding to human DSG3. Nature of the assay: blockers of pathogenic pemphigus antibody–desmoglein-3 binding – biochemical, validation compound set, bead-based, flow cytometry, pilot screen (AID 588368;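 active = binding below the plate cutoff, the plate median minus 3 SD, with a reading above zero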;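 note: signal is the median channel fluorescence of bead-bound GFP antibody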). To be noted: Protein G beads, DSG3-Fc, scFv-GFP binding, at 10 µM, stronger effect = lower value.
The nature of assay [14]: Nile Red efflux blockade in pump-expressing yeast – validation compound set, multiplex, phenotypic, pilot screen (AID 588506;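 active = efflux inhibition above 0.42, the validation set average plus 4 SD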;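 note: Nile Red retained in cells so higher fluorescence means more efflux inhibition; 0 = negative control wells and 1 = enniatin B 25 µM full block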). The note with it: S. cerevisiae pump-expressing triplex, Nile Red efflux flow cytometry; at 10 µM; stronger effect = higher value; the pumps come from Candida albicans.
For assay [15], the target named is ATP-binding cassette sub-family B member 6 (Homo sapiens) (UniProt Q9NP58). Nature of the assay: blockers of ABCB6-driven porphyrin uptake – K562-ABCB6 cells, flow cytometry, validation set, pilot screen (AID 588550;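 active = inhibition above the screen-wide mean plus 3 SD, about 51%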;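 note: 0% = DMSO wells and 100% = benzethonium chloride 70 µM positive control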). The note with it: K562-ABCB6 porphyrin accumulation, 1 h, at 10 µM, stronger effect = higher value.
A short description of assay [16]: AML differentiation inducers, ER-HoxA9 marrow cells – cell-based, GFP/MAC1 double positive, flow cytometry, validation set, primary screen (AID 588685;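 active = differentiation response of at least 50%, scaled between solvent and reference control, from cells with both markers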;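 note: compound exposure lasts four days before antibody staining and flow analysis; 0% = DMSO wells and 100% = 5 µM fulvestrant positive control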). The note with it: stronger effect = higher value, normalized: vehicle 0, fulvestrant 100.

Structures are written as SMILES. Records with an inconclusive call do not appear. Calls of active or inactive are those of the source.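 Rule for the calls, unless noted: active = GFP response, as percent of the DMSO control, above the screen-wide mean plus 3 SD, about 139; inconclusive = no response measured because the compound's own fluorescence interfered; inactive = the rest.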

AP-2 complex subunit beta (Homo sapiens), sequence (P63010 whole entry, looked up, the tested form may be a part, one chain of several): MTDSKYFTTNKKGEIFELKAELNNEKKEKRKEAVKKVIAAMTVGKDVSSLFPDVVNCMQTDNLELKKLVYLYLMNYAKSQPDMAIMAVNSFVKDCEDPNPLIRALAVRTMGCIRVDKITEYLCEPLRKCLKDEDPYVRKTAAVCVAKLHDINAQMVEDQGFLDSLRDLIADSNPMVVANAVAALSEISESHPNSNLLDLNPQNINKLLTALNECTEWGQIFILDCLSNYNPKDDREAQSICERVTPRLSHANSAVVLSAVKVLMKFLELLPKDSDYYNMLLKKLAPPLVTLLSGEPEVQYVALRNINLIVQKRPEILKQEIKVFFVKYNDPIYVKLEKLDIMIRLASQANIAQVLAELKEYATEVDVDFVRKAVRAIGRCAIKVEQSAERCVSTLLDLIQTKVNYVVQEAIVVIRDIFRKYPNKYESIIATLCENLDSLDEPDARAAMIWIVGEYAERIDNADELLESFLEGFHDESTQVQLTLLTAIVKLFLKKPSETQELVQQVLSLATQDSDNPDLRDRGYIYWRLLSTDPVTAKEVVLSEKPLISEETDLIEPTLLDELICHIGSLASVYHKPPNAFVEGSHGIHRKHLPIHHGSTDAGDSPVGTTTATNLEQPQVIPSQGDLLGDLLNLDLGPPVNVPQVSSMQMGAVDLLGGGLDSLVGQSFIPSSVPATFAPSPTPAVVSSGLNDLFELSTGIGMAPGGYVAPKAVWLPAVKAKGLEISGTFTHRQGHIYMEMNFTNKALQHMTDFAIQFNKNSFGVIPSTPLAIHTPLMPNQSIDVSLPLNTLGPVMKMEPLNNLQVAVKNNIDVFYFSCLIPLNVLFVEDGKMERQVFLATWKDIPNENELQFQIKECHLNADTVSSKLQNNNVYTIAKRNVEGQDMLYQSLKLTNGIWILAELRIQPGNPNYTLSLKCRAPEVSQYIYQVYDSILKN
Beta-2 adrenergic receptor (Homo sapiens), sequence (P07550 whole entry, looked up): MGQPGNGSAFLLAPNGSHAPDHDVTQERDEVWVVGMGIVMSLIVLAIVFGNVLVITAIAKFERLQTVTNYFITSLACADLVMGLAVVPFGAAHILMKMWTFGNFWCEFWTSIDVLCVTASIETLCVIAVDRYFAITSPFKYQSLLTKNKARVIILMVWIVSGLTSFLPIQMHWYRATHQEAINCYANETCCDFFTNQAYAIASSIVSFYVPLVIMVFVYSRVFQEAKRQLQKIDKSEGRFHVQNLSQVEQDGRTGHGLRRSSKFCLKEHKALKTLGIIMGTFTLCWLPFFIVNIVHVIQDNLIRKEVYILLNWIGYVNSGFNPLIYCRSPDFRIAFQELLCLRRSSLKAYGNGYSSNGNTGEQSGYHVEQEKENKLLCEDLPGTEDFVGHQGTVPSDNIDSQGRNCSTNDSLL
Beta-adrenergic receptor kinase 1 (Homo sapiens), sequence (P25098 whole entry, looked up): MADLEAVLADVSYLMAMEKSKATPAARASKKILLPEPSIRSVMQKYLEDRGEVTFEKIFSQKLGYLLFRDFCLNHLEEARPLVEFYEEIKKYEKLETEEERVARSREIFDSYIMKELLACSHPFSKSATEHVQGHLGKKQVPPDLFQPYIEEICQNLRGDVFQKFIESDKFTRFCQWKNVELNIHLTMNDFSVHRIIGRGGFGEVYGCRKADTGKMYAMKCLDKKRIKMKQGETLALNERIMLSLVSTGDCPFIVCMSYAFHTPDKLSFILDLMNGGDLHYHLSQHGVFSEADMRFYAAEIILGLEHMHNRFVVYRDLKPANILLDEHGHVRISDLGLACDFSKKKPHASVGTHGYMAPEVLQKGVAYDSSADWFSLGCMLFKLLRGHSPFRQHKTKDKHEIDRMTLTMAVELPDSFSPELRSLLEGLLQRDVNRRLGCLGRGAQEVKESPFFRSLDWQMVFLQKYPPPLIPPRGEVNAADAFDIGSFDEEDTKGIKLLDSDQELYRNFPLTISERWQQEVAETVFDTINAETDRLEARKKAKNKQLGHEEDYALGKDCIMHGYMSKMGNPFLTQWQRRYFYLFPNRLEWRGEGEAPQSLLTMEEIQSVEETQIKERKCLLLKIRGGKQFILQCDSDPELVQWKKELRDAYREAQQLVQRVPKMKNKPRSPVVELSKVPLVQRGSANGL
ATP-binding cassette sub-family B member 6 (Homo sapiens), sequence (Q9NP58 whole entry, looked up): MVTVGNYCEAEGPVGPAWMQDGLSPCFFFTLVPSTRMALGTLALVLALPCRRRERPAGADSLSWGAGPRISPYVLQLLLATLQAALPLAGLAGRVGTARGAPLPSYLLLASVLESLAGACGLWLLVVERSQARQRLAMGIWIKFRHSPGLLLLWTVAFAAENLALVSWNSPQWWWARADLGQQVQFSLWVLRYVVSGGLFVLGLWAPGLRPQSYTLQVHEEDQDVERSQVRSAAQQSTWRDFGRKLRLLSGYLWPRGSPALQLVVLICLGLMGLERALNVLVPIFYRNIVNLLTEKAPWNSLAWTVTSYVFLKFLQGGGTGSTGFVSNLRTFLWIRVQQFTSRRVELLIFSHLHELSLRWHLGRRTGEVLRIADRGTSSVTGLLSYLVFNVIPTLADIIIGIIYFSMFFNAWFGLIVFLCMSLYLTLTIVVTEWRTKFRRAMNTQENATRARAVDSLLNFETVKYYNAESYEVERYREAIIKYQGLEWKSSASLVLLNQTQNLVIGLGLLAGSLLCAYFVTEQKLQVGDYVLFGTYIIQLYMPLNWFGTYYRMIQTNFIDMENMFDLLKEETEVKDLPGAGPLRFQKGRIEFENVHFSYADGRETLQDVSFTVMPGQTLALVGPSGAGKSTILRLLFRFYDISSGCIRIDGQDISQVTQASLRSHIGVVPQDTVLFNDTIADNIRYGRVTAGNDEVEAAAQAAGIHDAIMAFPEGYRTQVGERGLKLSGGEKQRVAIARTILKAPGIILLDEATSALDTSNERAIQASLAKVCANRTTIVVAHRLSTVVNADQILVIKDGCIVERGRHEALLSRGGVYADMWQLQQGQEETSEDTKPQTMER
Integrin beta-1 (Homo sapiens) + Integrin alpha-4 (Homo sapiens), sequence (P05556 whole entry, looked up): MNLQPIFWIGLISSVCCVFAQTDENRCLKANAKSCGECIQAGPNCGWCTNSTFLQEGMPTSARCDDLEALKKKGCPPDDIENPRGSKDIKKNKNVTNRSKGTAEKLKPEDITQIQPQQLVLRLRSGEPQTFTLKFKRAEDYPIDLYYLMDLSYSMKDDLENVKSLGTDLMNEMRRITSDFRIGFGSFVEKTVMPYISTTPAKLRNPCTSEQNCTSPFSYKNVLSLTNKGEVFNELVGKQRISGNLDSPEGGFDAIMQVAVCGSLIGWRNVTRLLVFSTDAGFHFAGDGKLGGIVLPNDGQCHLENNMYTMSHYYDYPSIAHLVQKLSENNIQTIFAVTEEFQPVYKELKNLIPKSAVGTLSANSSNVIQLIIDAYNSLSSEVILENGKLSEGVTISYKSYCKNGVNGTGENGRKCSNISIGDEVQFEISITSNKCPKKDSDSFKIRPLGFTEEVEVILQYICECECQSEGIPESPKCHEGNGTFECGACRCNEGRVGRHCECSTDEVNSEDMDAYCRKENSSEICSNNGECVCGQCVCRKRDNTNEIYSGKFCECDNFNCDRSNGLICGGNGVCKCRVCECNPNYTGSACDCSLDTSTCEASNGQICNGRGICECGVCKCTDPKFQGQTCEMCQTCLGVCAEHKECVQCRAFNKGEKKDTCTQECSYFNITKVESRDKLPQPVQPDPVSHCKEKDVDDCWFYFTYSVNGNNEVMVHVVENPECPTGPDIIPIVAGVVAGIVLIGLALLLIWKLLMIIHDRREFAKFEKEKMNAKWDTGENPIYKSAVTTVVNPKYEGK
Integrin beta-1 (Homo sapiens) + Integrin alpha-4 (Homo sapiens), sequence (P13612 whole entry, looked up): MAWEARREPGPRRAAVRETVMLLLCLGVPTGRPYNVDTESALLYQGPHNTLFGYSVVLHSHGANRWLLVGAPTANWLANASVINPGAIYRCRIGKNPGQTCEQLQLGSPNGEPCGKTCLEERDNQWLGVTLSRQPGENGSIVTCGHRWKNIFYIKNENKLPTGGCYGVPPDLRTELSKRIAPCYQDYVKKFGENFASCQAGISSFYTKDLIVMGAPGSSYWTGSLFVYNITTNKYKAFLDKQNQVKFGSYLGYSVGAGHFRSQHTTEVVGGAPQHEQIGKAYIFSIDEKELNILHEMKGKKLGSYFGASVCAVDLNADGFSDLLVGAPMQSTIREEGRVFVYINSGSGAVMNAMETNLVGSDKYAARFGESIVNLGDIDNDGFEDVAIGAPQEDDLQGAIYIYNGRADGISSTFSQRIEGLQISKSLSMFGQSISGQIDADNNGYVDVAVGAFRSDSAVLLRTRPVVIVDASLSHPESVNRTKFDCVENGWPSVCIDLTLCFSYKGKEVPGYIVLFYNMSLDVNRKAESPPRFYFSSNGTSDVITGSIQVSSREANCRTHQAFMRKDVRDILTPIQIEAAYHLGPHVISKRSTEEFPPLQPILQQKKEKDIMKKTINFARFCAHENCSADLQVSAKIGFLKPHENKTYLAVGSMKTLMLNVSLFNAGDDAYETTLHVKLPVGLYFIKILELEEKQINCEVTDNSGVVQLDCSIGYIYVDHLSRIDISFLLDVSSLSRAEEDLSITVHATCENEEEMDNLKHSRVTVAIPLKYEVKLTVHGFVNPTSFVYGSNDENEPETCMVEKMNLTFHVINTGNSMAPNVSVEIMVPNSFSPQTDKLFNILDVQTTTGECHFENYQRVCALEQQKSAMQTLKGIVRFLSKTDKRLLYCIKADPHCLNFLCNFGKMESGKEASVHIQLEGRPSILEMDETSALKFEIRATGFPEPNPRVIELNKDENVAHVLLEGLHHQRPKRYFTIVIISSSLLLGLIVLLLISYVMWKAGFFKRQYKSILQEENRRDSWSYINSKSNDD

Usually inhibition stands for the change of the read-out against control, counted positive when it falls. For the compound `CCCCNc1ccc(C(=O)OCCN(C)C)cc1`, the percent of DMSO control GFP in assay [1] was 101% (inactive). The GFP response vs DMSO in [2] was 109% (inactive); in assay [4], 103% (inactive). In addition, the percent response of DMSO control in assay [3] is 98.9% (inactive). In addition, the GFP response, % of DMSO in assay [5] is 97.3% (inactive). The compound also had a double positive events in [6] of 63.6%. For the same compound, the vesicle binding response in assay [6] is 212% (inactive). Further, the inhibition in assay [7] was 5.77% (inactive); in [11] it was 5.38% (inactive); in assay [15] it was 15% (inactive). Besides, the superoxide response (% of plate) in assay [8] is 106% (inactive). In addition, in assay [9], the aptamer binding inhibition is -1% (inactive). In addition, the results for the response in assay [10] and in [12] were -12.7% (inactive) and -3.28% (inactive), respectively. In assay [13], the binding (% of control) was 101% (inactive). In addition, the efflux inhibition (fraction of control) in assay [14] is -0.01 (inactive). Further, the differentiation response in assay [16] is 19.8% (inactive).

`CC1=NN(c2ccccc2)C(=O)C1`: the percent of DMSO control GFP in assay [1] was 108% (inactive). The GFP response vs DMSO in assay [2] was 106% (inactive); in assay [4], 99.1% (inactive). Besides, the percent response of DMSO control in assay [3] is 109% (inactive). For the same compound, in assay [5], the GFP response, % of DMSO is 111% (inactive). The compound further gave a double positive events in [6] of 62.5%. In assay [6], the vesicle binding response is 206% (inactive). Also, the inhibition in [7] was -14.5% (inactive); in assay [11], -6.32% (inactive); in assay [15] it was -1% (inactive). Besides, the superoxide response (% of plate) in assay [8] is 91% (inactive). The aptamer binding inhibition in [9] was -3% (inactive). Also, the response is 3.52% (inactive) in assay [10] and 0.56% (inactive) in assay [12]. In addition, in assay [13], the binding (% of control) was 101% (inactive). Moreover, the efflux inhibition (fraction of control) in [14] was -0.1 (inactive). In addition, the differentiation response in assay [16] is 2.74% (inactive).

Consider `Cc1cccc(-n2c(Cc3ccccc3)n[nH]c2=S)c1`, for which, in [1], the percent of DMSO control GFP is 93.9% (inactive). Besides, the results for the GFP response vs DMSO in assay [2] and in assay [4] were 106% (inactive) and 124% (inactive), respectively. The percent response of DMSO control in [3] was 88.2% (inactive). In addition, the GFP response, % of DMSO in [5] was 100% (inactive). Further, the double positive events in assay [6] worked out at 61.2%. Besides, the vesicle binding response in [6] was 102% (inactive). Also, the inhibition was -18.2% (inactive) in assay [7], -2.3% (inactive) in assay [11] and 4% (inactive) in assay [15]. Besides, in [8], the superoxide response (% of plate) was 103% (inactive). Further, in assay [9], the aptamer binding inhibition was 4% (inactive). Besides, the response in [10] is -0.19% (inactive); in assay [12], 1.08% (inactive). In addition, the binding (% of control) in assay [13] is 95.5% (inactive). In addition, the efflux inhibition (fraction of control) in [14] was -0.1 (inactive). In assay [16], the differentiation response is -13.6% (inactive).

With `CC1=NN(C(=O)c2ccc(Br)cc2)C(O)(c2ccccc2)C1` (stereo not drawn), the percent of DMSO control GFP in assay [1] is 100% (inactive). Further, the GFP response vs DMSO in [2] was 96.6% (inactive); in [4], 109% (inactive). The percent response of DMSO control in assay [3] was 102% (inactive). Moreover, the GFP response, % of DMSO in [5] is 103% (inactive). In addition, the double positive events in assay [6] is 64.3%. Besides, the vesicle binding response in assay [6] is 165% (inactive). In addition, the results for the inhibition in [7], in assay [11] and in assay [15] were 13.7% (inactive), -5.19% (inactive) and -9% (inactive), respectively. In addition, the superoxide response (% of plate) in assay [8] was 86.9% (inactive). The aptamer binding inhibition in [9] was 0% (inactive). Further, the response in assay [10] was 5.99% (inactive); in assay [12], -3.1% (inactive). Besides, in [13], the binding (% of control) is 96.8% (inactive). Besides, the efflux inhibition (fraction of control) in [14] is 0.36 (inactive). Also, in [16], the differentiation response is -4.57% (inactive).
